Most compounds without a hit are left out; they make up all but 3.5% or so of the library.
FBW7 activator = human FBW7 E3 ligase activation, primary screen. normalized activity (activation), % at 26.1 µM. Q969H0. AID 1259310. AlphaScreen FBW7–phospho-cyclin E peptide binding, activator screen. actives 0.13% (n = 650,000); in the data active = normalized activity above about 1.9%;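 note: purified mutant Fbw7 with reduced substrate affinity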
MITF inh = human MITF inhibition, primary screen; O75030; AlphaScreen MITF homodimerization, bead proximity signal; inhibition, % at 2.6 µM; actives 0.91% (n = 650,000); in the data active = inhibition above about 50%;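 note: 0% = vehicle wells with protein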
GPR151 ag = human GPR151 activation; PathHunter beta-arrestin GPR151 cells, luminescence; Q8TDV0; AID 1508602; actives 1% (n = 650,000); activation, % at 11.2 µM; in the data active = activation above about 4.9%;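 note: 0% = median of compound wells and 100% = cells with positive control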
Target sequence (Q8TDV0 whole entry, looked up): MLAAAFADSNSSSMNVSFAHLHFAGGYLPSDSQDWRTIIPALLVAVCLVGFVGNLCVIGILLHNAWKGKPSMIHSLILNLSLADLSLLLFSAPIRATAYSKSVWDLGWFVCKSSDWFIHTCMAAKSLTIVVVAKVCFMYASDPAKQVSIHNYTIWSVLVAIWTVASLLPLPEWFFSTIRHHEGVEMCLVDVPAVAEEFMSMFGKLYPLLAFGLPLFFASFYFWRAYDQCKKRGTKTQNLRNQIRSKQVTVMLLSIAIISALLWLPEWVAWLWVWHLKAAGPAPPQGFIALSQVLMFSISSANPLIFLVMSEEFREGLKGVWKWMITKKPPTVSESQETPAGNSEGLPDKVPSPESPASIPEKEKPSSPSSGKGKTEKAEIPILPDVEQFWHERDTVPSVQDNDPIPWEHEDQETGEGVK
TEAD-YAP inh = TEAD-YAP interaction inhibition. HEK-TIYL cells, TEAD-Gal4/YAP UAS-luciferase luminescence. inhibition, % at 9.12 µM. AID 1259422. actives 1.4% (n = 640,000); in the data active = inhibition above about 32%;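 note: 0% = median of test compound wells and 100% = reference inhibitor wells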
MITF confirm = human MITF inhibition, confirmation; shares compounds with MITF inh; AlphaScreen MITF homodimerization, biotin/His-MITF beads; inhibition, % at 2.6 µM; actives 16% (n = 4,700);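 active = inhibition above a cutoff derived from the DMSO control wells, cut at about 28% in these data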;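 note: 0% = MITF dimer wells with DMSO only; inhibitors lower the bead chemiluminescence by keeping MITF from dimerizing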
AS interf DR = optically interferes with AlphaScreen signal in dose response | AlphaScreen optical interference counterscreen, cell-free | AID 1259373 | IC50, µM | actives 6% (n = 480) | shares compounds with MITF inh; call rule not given here
AlphaScreen intf2 = optically interferes with AlphaScreen signal | AID 1259376 | actives 7.6% (n = 4,700) | inhibition, % at 2.6 µM | LysRS AlphaScreen counterscreen, signal interference, triplicate | shares compounds with MITF inh;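 active = inhibition above a cutoff derived from the DMSO control wells, cut at about 30% in these data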
* hit, by the source's call; x = not tested or not shown.

SMILES | FBW7 activator | MITF inh | GPR151 ag | TEAD-YAP inh | MITF confirm | AlphaScreen intf2 | others
COc1ccc(OC)c(NC2CCCCC2OC)c1 (centres undefined) | 0 | 82* | 0 | 21 | 16 | 24
O=C(C1CCN(Cc2cccc(O)c2)CC1)N1CCN(c2ccccc2F)CC1 | 1 | 76* | 0 | 4 | -9 | -8
CC(C)CNC(=O)c1ccccc1NC(=O)C1COc2ccccc2O1 (centres undefined) | 0 | -12 | -1 | 3 | x | x
Cc1ccc(NC(=O)CN2CCC(Cn3cnc4ccccc43)CC2)cc1Cl | 0 | 70* | 0 | -5 | 12 | 13
COc1ccc(C(=O)N2CCN(Cc3ccccc3F)CC2)cc1 | 0 | 62* | -1 | -1 | -10 | -4
COc1cccc(CN2CCC(CNc3ccc(-c4ccncc4)cc3)C2)c1 (centres undefined) | 0 | 63* | -2 | -6 | 61* | 12 | AS interf DR=>6.5
CCOC(=O)c1sc(NC(=O)C(C)Sc2nnc(CNC(=O)c3cccs3)n2C2CCCCC2)c(C(=O)OCC)c1C (centres undefined) | 0 | 8 | -1 | 1 | x | x
Cc1[nH]n2c(=O)cc(Cc3ccccc3)nc2c1C#N | 1 | 7 | -1 | -12 | x | x
C#CCNCC(O)COc1ccc(OCC)cc1 (centres undefined) | 0 | 66* | -1 | -21 | 3 | 7
CC(=O)C1=C(O)C(=O)N(Cc2cccnc2)C1c1cccc(F)c1 (centres undefined) | 0 | 8 | 0 | -1 | x | x
CCOC(=O)c1c(NC(=O)CN2CCN(C)CC2)sc2c1CC(C)(C)NC2(C)C | 0 | 53* | 1 | 6 | -2 | 1
CCOCCn1c(N2CCN(Cc3cccc(Cl)c3)CC2)nc2c1c(=O)[nH]c(=O)n2C | 0 | 4 | 1 | -1 | x | x
O=C(O)c1cccc(S(=O)(=O)N2CCC(c3nc4ccc(Cl)cc4[nH]3)CC2)c1 | 0 | 69* | 2 | 8 | 10 | 17
CCOc1ccccc1OCCN1CC(C)CC(C)C1 (centres undefined) | 0 | 78* | 0 | -11 | 18 | 12
CCCN(C1=NS(=O)(=O)c2ccccc21)c1ccccc1 | 0 | 6 | -1 | -7 | x | x
COC(=O)C1CCN(C(=O)C2CCCN(C3CCN(Cc4ccccc4)CC3)C2)CC1 (centres undefined) | 0 | -2 | 1 | 4 | x | x
Cc1ccc(-c2noc(CNC(=O)COc3cc(C)cc(C)c3C)n2)cc1 | 0 | -15 | -2 | -6 | x | x
Cc1cccc(NC(=O)C2COc3ccccc3O2)n1 (centres undefined) | 0 | 7 | 1 | -30 | x | x
CCCCC(=O)Nc1cc(OC)c(NC(=S)NC)cc1OC | 0 | 75* | 2 | -6 | 9 | 12
CC(=O)C(/C=N/NC(=O)c1ccccn1)=C(\C)O | -2 | 59* | 3 | 8 | 33* | 57*
CC12CCC(C/C1=N/NC(=O)c1ccccc1)C2(C)C (centres undefined) | 0 | 8 | 2 | -21 | x | x
Cc1ccc(N(CCCCN2C(=O)c3ccccc3C2=O)C(=O)c2ccc([N+](=O)[O-])cc2)cc1 | 0 | 64* | -1 | -2 | 5 | 15
CC(=O)N/C(=C\c1ccccc1)C(=O)OCC(=O)OC(C)(C)C | 0 | 54* | 0 | -8 | 14 | 12
O=C(Nc1nc(-c2ccc(Br)cc2)cs1)c1ncn[nH]1 | -1 | 63* | 1 | -13 | 44* | 78*
Cc1ccc(Nc2nc(-c3ccccn3)cs2)c(C)c1 | -1 | 51* | -4 | 57* | 21 | 39*
SMILES | FBW7 activator | MITF inh | GPR151 ag | TEAD-YAP inh | MITF confirm | AlphaScreen intf2 | others
Cc1cc2c(c(=O)o1)C(c1ccccc1)C(C#N)=C(N)O2 (centres undefined) | 0 | 5 | -1 | -6 | x | x
CCCCC[C@H](O)/C=C/[C@@H]1[C@@H](C/C=C\CCCC(=O)NCCCCCNC(=O)CCCCC2SC[C@@H]3NC(=O)N[C@H]23)[C@@H](O)C[C@H]1O (some centres undefined) | x | 124* | -1 | x | 123* | 101*
CCN(CC)CC(O)CN1CCN(C(=O)c2ccccc2)CC1 (centres undefined) | 0 | 52* | -2 | -6 | 11 | 10
Cc1nc(NCCCN2CCOCC2)c2c3c(sc2n1)CCCC3 | 0 | 74* | -1 | 1 | -16 | 1
CCOc1ccc(C(=O)Nc2ccc3oc(=O)ccc3c2)cc1 | 0 | 1 | 1 | -27 | x | x
CC1CCc2c(sc(NC(=O)c3cccc(S(=O)(=O)N4CCCCC4)c3)c2C#N)C1 (centres undefined) | 0 | 4 | -1 | 6 | x | x
Cc1ccc(NC(=O)CN2CCC(C(=O)NCc3cccs3)CC2)cc1 | 0 | 114* | 0 | 1 | -4 | -4
COCCCNCCCOc1ccc(C(C)C)c(C)c1 | 0 | 59* | -2 | -5 | 2 | 18
CN1CCN(CC(=O)Nc2nc3ccccc3s2)CC1 | 0 | 51* | 0 | -15 | 7 | 14
COc1cc(CN2CCN(Cc3ccccc3C)CC2)c([N+](=O)[O-])cc1OC | 0 | 75* | 2 | -3 | 6 | 17
CCOCCCNC(=O)c1c(N)n(CCc2ccccc2)c2nc3ccccc3nc12 | 0 | -18 | 1 | 5 | x | x
OCCCNc1ccc2ncc(-c3ccc(OC(F)(F)F)cc3)n2n1 | 0 | 14 | -1 | 0 | x | x
NC(=O)c1ccc(-c2cccc(N)c2)s1 | 0 | 6 | 1 | -7 | x | x
COc1cc(CN2CCN(Cc3cccc(Br)c3)CC2)cc(OC)c1OC | 0 | 69* | 0 | 7 | 8 | 13
O=C(CN1CCN(S(=O)(=O)c2ccc(Cl)cc2)CC1)Nc1cc(C(F)(F)F)ccc1Cl | 0 | 16 | 1 | 14 | x | x
Cc1c(CN2CCC3(CC2)NC(=O)c2ccccc2O3)cnn1C | 0 | -7 | 1 | 0 | x | x
COc1ccc(CN2CCN(CCOc3ccccc3)CC2)c(OC)c1OC | 0 | 72* | -1 | 0 | 2 | 10
CC(C)n1c(SCc2ccccc2Cl)nc2c1c(=O)[nH]c(=O)n2C | 0 | 4 | 1 | 43* | x | x
CC(Oc1ccc(O)cc1)(P(=O)(O)O)P(=O)(O)O | 1 | 97* | 2 | x | 96* | 16 | AS interf DR=>6.5
CC(=O)N(C1=C(N2CCOCC2)C(=O)c2ccccc2C1=O)c1cccc(Cl)c1 | -1 | 6 | -3 | 13 | x | x
O=[N+]([O-])c1ccc(N/N=C/c2ccco2)c(S(=O)(=O)N2CCOCC2)c1 | 0 | 63* | 0 | -5 | 33* | -1 | AS interf DR=>6.5
COC(=O)c1nnn(-c2nonc2N)c1C(C)(C)C | 0 | 7 | 0 | -7 | x | x
O=C(Nc1nn2cnnc2s1)C12CC3CC(CC(O)(C3)C1)C2 | 0 | 3 | 0 | 2 | x | x
O=C(CNCCN1CCOCC1)Nc1sc2c(c1C(=O)c1ccccc1)CCCC2 | -1 | 74* | 0 | 6 | -3 | 24
COc1ccc(OC)c(NC(=O)c2sc(=S)n(-c3ccccc3C)c2N)c1 | 0 | 14 | 1 | -8 | x | x
CN1CCN(CC(=O)c2ccccc2F)CC1 | 0 | 78* | 0 | 4 | 10 | 15
CC(C)N(C(=O)COC(=O)c1cc(-c2ccco2)nc2ccccc12)C(C)C | 0 | 54* | -1 | -4 | 45* | 7 | AS interf DR=>6.8
COCCCNc1nc(CN2CCN(C=O)CC2)nc2ccc(C)cc12 | 0 | -20 | 0 | -4 | x | x
CCN1CCN(CCOc2ccc(Cl)cc2Br)CC1 | 0 | 57* | -2 | 5 | 9 | 14

High-throughput results (PubChem)
